From PubChem BioAssay (NCATS)
Values joined by “and” are separate entries in the source; they are usually repeats but may differ in a detail not shown here. Equal values may be shown once. Results filed as inconclusive are left out. Where a structure was tested more than once in an assay, its records may differ in their call. Active and inactive are the calls of the source. The call rests on the fitted dose curve; in most records, active means well fitted inhibition curve with a large enough effect; inconclusive means small, poorly fitted or top-dose-only effect; inactive means no such curve, though single readings can be large or run the other way.

Assay: Primary qHTS for inhibitors of nuclear receptor binding SET domain protein 2 (NSD2) in an RCH-ACV wild type WT cells (2C) (AID 1645877); further: nearly all actives have a fitted effect of over 70% in size
Details: RCH-ACV (leukaemia line) NSD2 WT (2C) viability, CellTiter-Glo, 72 h; series mostly up to 44.9 µM; activity change, negative = cell killing: at the top concentration
Description: Assay Provider: Jonathan D. Licht, MD
University of Florida College of Medicine, Gainesville, FL
Mutations in epigenetic regulators are common in relapsed pediatric acute lymphoblastic leukemia (ALL). Here, we uncovered the mechanism underlying the relapse of ALL driven by an activating mutation of the NSD2 histone methyltransferase (p.E1099K). […] Correction of this mutation restored glucocorticoid sensitivity. The transcriptional response to glucocorticoids was blocked in NSD2 mutant cells due to depressed glucocorticoid receptor (GR) levels and the failure of glucocorticoids to autoactivate GR expression. […] Pre-treatment of NSD2 p.E1099K cell lines and PDX samples with PRC2 inhibitors reversed glucocorticoid resistance in vitro and in vivo.
High-throughput drug screening of isogenic RCH-ACV cell lines was performed at the National Center for Advancing Translational Science (NCATS), National Institutes of Health as previously described (1). Briefly, isogenic RCH-ACV NSD2 p.E1099K mutant (9B) and WT cells (2C) were plated at 500 cells/well in a 1536-well plate with a 72-hour incubation with compounds prior to addition of CellTiter-Glo to assess cell viability. NCATS libraries screened include: NPC, MIPE 5.0, Kinase and NPACT. To determine compound activity in the qHTS assay, the concentration-response data for each sample was plotted and modeled by a four-parameter logistic fit yielding IC50 and efficacy (maximal response) values. The area under the curve (AUC) of the dose-response curve ensures both efficacy (magnitude of cell killing) and potency (concentration that elicits cell killing) are accounted for in the analysis of activity.
1. Tobie D Lee, Olivia W Lee, Kyle R Brimacombe, Lu Chen, Rajarshi Guha, Sabrina Lusvarghi, Bethilehem G Tebase, Carleen Klumpp-Thomas, Robert W Robey, Suresh V Ambudkar, Min Shen, Michael M Gottesman, Matthew D Hall. A High-Throughput Screen of a Library of Therapeutics Identifies Cytotoxic Substrates of P-glycoprotein. Mol Pharmacol. 2019, Nov;96(5):629-640.
On the % scale 0 is the no-effect control and ±100 the full control effect.

| Compound | activity change, negative = cell killing | Potency | outcome |
| --- | --- | --- | --- |
| CN(C)CCN(C)CCc1ccc(Cl)c(Cl)c1 | -14% (inactive) |  |  |
| O=C1CC[C@@]2(O)[C@H]3Cc4ccc(O)c5c4[C@@]2(CCN3CC2CC2)[C@H]1O5 |  | inactive |  |
| O=c1[nH]c2ccccc2n1CCCN1CCC(n2c(=O)[nH]c3cc(Cl)ccc32)CC1 |  | 20.9 µM (active) |  |
| CN1CCN(C(=O)O[C@H]2c3nccnc3C(=O)N2c2ccc(Cl)cn2)CC1 |  |  | inactive |
| CN(C)CCc1ccc(O)cc1 | 2.07% (inactive) |  |  |
| CCOC(=O)C1(c2ccccc2)CCN(CCC(C#N)(c2ccccc2)c2ccccc2)CC1 |  | 5.96 µM (active) |  |
| O=c1[nH]c2ccccc2n1C1CCN(CCCC(c2ccc(F)cc2)c2ccc(F)cc2)CC1 |  | 16.8 µM (active) and 5.78 µM (active) |  |
| C#CCOC(C(=O)OCCN(C)C)(c1ccccc1)c1ccccc1 | 7.26% (inactive) |  |  |
| C#CCN(C)[C@H](C)Cc1ccccc1 |  | inactive |  |
| C[C@H]1O[C@@H](O[C@H]2[C@@H](O)C[C@H](O[C@H]3[C@@H](O)C[C@H](O[C@H]4CC[C@@]5(C)[C@H](CC[C@@H]6[C@@H]5CC[C@]5(C)[C@@H](C7=CC(=O)OC7)CC[C@]65O)C4)O[C@@H]3C)O[C@@H]2C)C[C@H](O)[C@@H]1O |  | 42.2 nM (active) and 85.8 nM (active) |  |
| Cc1cccc(C)c1NC1=NCCCS1 | -7.76% (inactive) |  |  |
| N[C@@H](Cc1ccc(N(CCCl)CCCl)cc1)C(=O)O |  | 2.66 µM (active) and 2.35 µM (active) |  |
| Cn1cc(C2=C(c3cn(C4CCN(Cc5ccccn5)CC4)c4ccccc34)C(=O)NC2=O)c2ccccc21 |  | inactive |  |
| CC1OC(C)OC(C)O1 (stereo not given) |  |  | inactive |
| O=C(O)c1ccc2[nH]cc(CCCCN3CC=C(c4ccccc4)CC3)c2c1 | -6.32% (inactive) |  |  |
| c1ccc2c(c1)Nc1ccccc1S2 | -26.8% (inactive) |  |  |
| Fc1ccc(C(OCCN2CCN(CCCc3ccccc3)CC2)c2ccc(F)cc2)cc1 |  | 5.96 µM (active) and 9.34 µM (active) |  |
| Oc1cccc2cccnc12 |  | 34.4 µM (active) and inactive |  |
| COc1ccc(C(CN(C)C)C2(O)CCCCC2)cc1 (stereo not given) | -6.25% (inactive) |  |  |
| CN(C)[C@@H]1C(=O)C(C(N)=O)=C(O)[C@@]2(O)C(=O)C3=C(O)c4c(O)cccc4[C@@](C)(O)[C@H]3C[C@@H]12 | -11% (inactive) |  |  |

| Compound | activity change, negative = cell killing | Potency | outcome |
| --- | --- | --- | --- |
| Oc1cc(Cl)ccc1Oc1ccc(Cl)cc1Cl |  | 6.24 µM (active) |  |
| CCCN1CCC[C@@H]2Cc3nc(N)ncc3C[C@H]21 | -11.7% (inactive) |  |  |
| CNCC(O)c1ccc(O)cc1 (stereo not given) |  | inactive |  |
| CC(=O)[C@H]1CC[C@H]2[C@@H]3CC[C@H]4C[C@](C)(O)CC[C@]4(C)[C@H]3CC[C@]12C |  |  | inactive |
| Nc1ccncc1 |  |  | inactive |
| Oc1ccccc1-c1ccccc1 | -6.86% (inactive) |  |  |
| COc1ccc2c(c1OC)CN1CCc3cc4c(cc3C1C2)OCO4 (stereo not given) |  | 10.6 µM (active) |  |
| OCCOc1ccccc1 |  |  | inactive |
| CCCC1CCCCN1 (stereo not given) | -1.77% (inactive) |  |  |
| CCCC(C)(COC(N)=O)COC(=O)NC(C)C (stereo not given) | 6.54% (inactive) |  |  |
| COc1ccc(Cc2nccc3cc(OC)c(OC)cc23)cc1OC |  | 5.25 µM (active) |  |
| C=C1CC[C@@]2(O)[C@H]3Cc4ccc(O)c5c4[C@@]2(CCN3CC2CC2)[C@H]1O5 | 7.55% (inactive) |  |  |
| CCCN1CCC[C@@H]2Cc3[nH]ncc3C[C@H]21 |  |  | inactive |
| NN=C(N)N | 6.84% (inactive) |  |  |
| O=P1(NCCCl)OCCCN1CCCl (stereo not given) |  | inactive |  |
| CCN(CC)CCOC(=O)C(O)(c1ccccc1)c1ccccc1 | -11.3% (inactive) |  |  |
| Cc1ccc(S(=O)(=O)N[C@@H](CCCCN)C(=O)CCl)cc1 | -14.7% (inactive) |  |  |
| Cc1cccc(C)c1NC(=O)CN1CCCC1=O |  | inactive |  |
| C=C1C[C@@H]2[C@H](CC[C@]3(C)C(=O)CC[C@@H]23)[C@@]2(C)C=CC(=O)C=C12 |  | 11.9 µM (active) and 18.6 µM (active) |  |
| CC(C)(N)Cc1ccc(Cl)cc1 | -18.3% (inactive) |  |  |
